Screens deposited in PubChem BioAssay by several laboratories.
SKN-1 inh: blocks SKN-1 activity in C. elegans; hit rate 0.49% among 360,000; inhibition, % at 21.8 µM; C. elegans VP596 Pgst-4::GFP/RFP ratio, acrylamide-induced, 24 h; AID 624304;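 active = interference check ratio from 0.5 to 1.5 plus GFP to RFP signal ratio inhibition reaching or exceeding a fixed threshold, cut at about 30% in these data, passing the limit was not always enough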
Efflux pump inh: antifungal efflux pump inhibition, Nile Red retention. S. cerevisiae Candida pump triplex. inhibition, % at 10 µM. hit rate 0.44% among 330,000;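 active = plate passing quality check with inhibition over a set limit, or well fluorescence over plate mean plus 4 SD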;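 also: Nile Red retained in pooled yeast measured as flow cytometry median fluorescence; 0% = buffer negative control and 100% = Enniatin B positive control; higher means more Nile Red kept so more efflux inhibition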
SUMO Mot1 rescue: inhibitors of SUMOylation pathway: yeast Mot1-301 growth rescue | hit rate 1% among 320,000 | growth rescue, % at 18.8 µM | S. cerevisiae Mot1-301 growth rescue, ATP luminescence, 38.5C; percent above DMSO median, 100 means doubled;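 active = every valid replicate shows activation above 250% relative to neutral control wells; inactive = the rest, any valid replicate at or below 250%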;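 also: OY570 slx delta 5 strain wells were the positive control but not used for scaling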
sPLA2-III inh: Inhibits HGIII-sPLA2 liposome hydrolysis, primary screen. AID 743126. inhibition, % at 12.2 µM. hit rate 0.56% among 370,000. Q9NZ20. QFRET BODIPY PC-A2 liposome hydrolysis, fluorescence;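 active = inhibition above mean plus 3 SD of compounds lying within the high and low control bounds, cut at about 19% in these data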;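 also: 0% = median of test compound wells and 100% = no enzyme DMSO wells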
Target sequence (Q9NZ20 whole entry, looked up): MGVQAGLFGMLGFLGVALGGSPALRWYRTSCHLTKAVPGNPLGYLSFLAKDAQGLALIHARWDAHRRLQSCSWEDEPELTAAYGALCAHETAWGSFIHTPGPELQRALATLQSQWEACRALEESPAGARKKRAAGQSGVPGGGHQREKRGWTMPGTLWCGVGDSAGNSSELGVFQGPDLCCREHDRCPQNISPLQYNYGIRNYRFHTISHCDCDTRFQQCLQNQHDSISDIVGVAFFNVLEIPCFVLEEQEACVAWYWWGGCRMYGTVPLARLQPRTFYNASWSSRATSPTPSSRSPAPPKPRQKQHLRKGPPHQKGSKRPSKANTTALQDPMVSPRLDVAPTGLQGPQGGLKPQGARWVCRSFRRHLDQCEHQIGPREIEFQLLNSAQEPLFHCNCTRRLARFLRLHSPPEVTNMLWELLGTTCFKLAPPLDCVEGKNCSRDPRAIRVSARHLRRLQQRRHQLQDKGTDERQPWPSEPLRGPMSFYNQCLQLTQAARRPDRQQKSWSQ
Yeast cmpd fluor: counter-screen for efflux pump inhibitors: compound fluorescence; shares compounds with Efflux pump inh; hit rate 4% among 1,700; S. cerevisiae AD/pABC3, flow cytometry; fluorescence ratio to DMSO, % at 10 µM;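 active = fluorescence ratio to DMSO above its plate's cutoff, the plate mean ratio plus 5 SD, cut at about 210% in these data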;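 also: unstained yeast with no Nile Red so the signal is compound autofluorescence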
Mdr1 pump inh: inhibitors of Candida albicans Mdr1 efflux pump | inhibition, % at 10 µM | shares compounds with Efflux pump inh | S. cerevisiae AD/CaMDR1, Nile Red efflux, flow cytometry | hit rate 1% among 1,700; in the data active = inhibition above about 26%;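 also: 0% = DMSO vehicle and 100% = reference inhibitor; higher means more Nile Red retained so more efflux inhibition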
CaCdr2 efflux inh: inhibitors of Candida albicans Cdr2 efflux pump | shares compounds with Efflux pump inh | S. cerevisiae AD/CaCDR2, Nile Red retention, flow cytometry | Nile Red retention ratio vs DMSO, % at 10 µM | hit rate 4% among 1,700 | AID 588520; in the data active = Nile Red retention ratio vs DMSO above about 190%;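 also: higher ratio means more blocking of Cdr2 efflux of the dye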
Cdr1 pump inh: inhibitors of Candida albicans Cdr1 efflux pump; inhibition, % at 10 µM; hit rate 1% among 1,700; shares compounds with Efflux pump inh; S. cerevisiae AD/CaCDR1, Nile Red efflux, flow cytometry;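 active = inhibition above the screen-wide mean plus twice its standard deviation, cut at about 32% in these data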
sPLA2 confirm: human GIII-sPLA2 inhibition, confirmation; shares compounds with sPLA2-III inh; recombinant hGIII-sPLA2, BODIPY PC-A2 QFRET fluorescence; inhibition, % at 12.2 µM; hit rate 34% among 2,000; AID 743280;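 active = mean inhibition across triplicates above the hit cutoff set in the earlier primary screen, cut at about 19% in these data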;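 also: 0% = enzyme with DMSO and 100% = DMSO wells lacking enzyme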
BODIPY interf: 535nm fluorescence interference, HGIII-sPLA2 counter-screen | shares compounds with sPLA2-III inh | BODIPY FL product fluorescence interference, QFRET | inhibition, % at 12.2 µM | hit rate 8.5% among 2,000;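 active = average inhibition above the solvent-only control mean plus 3 SD, cut at about 6% in these data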;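 also: 0% = DMSO with substrate plus product and 100% = DMSO with substrate alone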
BODIPY interf DR: counter-screen for HGIII-sPLA2 inhibitors: 535nm fluorescence interference, dose response | 240 tested, under 10 active | AID 743455 | BODIPY FL product fluorescence interference, cell-free | shares compounds with sPLA2-III inh | IC50, µM;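 active = IC50 at or below 10 µM; inactive = IC50 above 10 µM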
* marks the source's active call; other numbers are inactive results; nt = not tested or not shown. Compounds with a hit are over-represented: about 2.2% of the library has one in this group of screens.

SMILES	SKN-1 inh	Efflux pump inh	SUMO Mot1 rescue	sPLA2-III inh	sPLA2 confirm	BODIPY interf	others
CN(C)c1ccc(/C=C/C=C/c2sc3ccccc3[n+]2C)cc1	84	0	-8	21*	41*	-15	BODIPY interf DR=>122
CN1CCN(c2ccc([N+](=O)[O-])c3cccnc23)CC1	9	0	17	-3	nt	nt
Clc1ccccc1CN1CCN(c2cccc3[nH]ccc23)CC1	12	0	6	nt	nt	nt
Cc1ccc(N)cc1C	6	nt	nt	-3	nt	nt
NC(=O)CN1CCCC1=O	1	0	3	5	nt	nt
O=P(Nc1ccccc1Cl)(c1ccccc1)c1nc2c(s1)CCCC2 (configuration not stated)	-14	0	-19	7	nt	nt
CCOC(=O)c1c(/N=C/c2c(O)n(-c3cccc(C)c3)c(=O)[nH]c2=O)sc2c1CCCC2	8	0	14	20*	13	-4
O=c1[nH]c(=S)[nH]c(O)c1/C=C1/C=c2ccccc2=N1	27	0.5*	256	12	nt	nt	Yeast cmpd fluor=97;Mdr1 pump inh=0;CaCdr2 efflux inh=118;Cdr1 pump inh=0
CC(Cc1ccccc1)[n+]1cc(/N=C(\N)[O-])on1 (configuration not stated)	13	1.1*	-6	7	nt	nt	Yeast cmpd fluor=95;Mdr1 pump inh=0;CaCdr2 efflux inh=103;Cdr1 pump inh=0
NCCc1c[nH]c2ccccc12	7	1	334	-11	nt	nt
CN=C1CN=C(c2ccc[nH]2)c2cc(Cl)ccc2N1	nt	nt	nt	19*	8	1
CC(C)OP(=O)(O)NC(=O)c1ccccc1	-3	0	0	0	nt	nt
C[C@]12CC[C@@H](O)CC1=CCC1C2CC[C@@]2(C)C1C[C@@H](F)[C@@H]2O (some centres not stated)	-5	0	0	9	nt	nt
CN(C)c1ccc(/C=C/c2cc[n+](C)c3ccccc23)cc1	91	nt	nt	26*	33*	-14	BODIPY interf DR=>122
CCn1c(O)c(/C(C)=N/N2CCCCC2c2cccnc2)c(=O)[nH]c1=S (configuration not stated)	20	0	7	5	nt	nt
CC1OC(OC2CC(O)C3(CO)C4C(O)CC5(C)C(C6=CC(=O)OC6)CCC5(O)C4CCC3(O)C2)C(O)C(O)C1O (configuration not stated)	-14	nt	nt	28*	4	-6
CC(C)Oc1ccc(CCN)cc1Cl	-5	0	-8	23*	4	-7
CCCc1nc2ccc(Br)cc2c(=O)n1-c1ccc([N+](=O)[O-])c(C(F)(F)F)c1	-3	-1	-3	10	nt	nt
CC(=Nc1ccccc1N)c1c(O)n(C)c(=O)n(C)c1=O	13	0	-8	20*	6	-6
O=[N+]([O-])c1ccc(NCCO)c2ncccc12	11	0	-14	22*	4	-1
C[C@]12CCC3C(C1CCC2=O)[C@H](O)C[C@H]1C[C@@H](O)CC[C@]31C (some centres not stated)	26	0	1	-1	nt	nt
CC[C@@H]1c2ccccc2[C@@H]2CC[C@H]1N2c1ccccc1	7	nt	nt	1	nt	nt
COC(=O)C1=C(c2cccc(C#N)c2)C[C@@H]2CC[C@H]1N2C(=O)N1CCOCC1	21	0	11	12	nt	nt
CCCCc1ccc2[nH]cc(CCN)c2c1	6	0	-10	30*	8	-14
O=[N+]([O-])c1ccc(N2CCNCC2)cc1N1CCCCCC1	7	0	-28	36*	17	-12
SMILES	SKN-1 inh	Efflux pump inh	SUMO Mot1 rescue	sPLA2-III inh	sPLA2 confirm	BODIPY interf	others
C[C@@H]1O[C@@H](O[C@H]2C[C@@H](O)[C@]3(CO)[C@H]4[C@H](O)C[C@]5(C)[C@@H](C6COC(=O)C6)CC[C@]5(O)[C@@H]4CC[C@]3(O)C2)[C@H](O)[C@H](O)[C@H]1O (some centres not stated)	-15	0	-21	-7	nt	nt
Cc1cc(-c2cc(C)c(N)c(C)c2)cc(C)c1N	-6	nt	nt	22*	22*	1
CC[C@H](C)[C@@H]1OC(=O)[C@H](C(C)C)N(C)C(=O)[C@H](C(C)C)NC(=O)[C@@H](C)[C@@H](CCCC#CBr)OC(=O)[C@H](C(C)C)N(C)C(=O)C2CCCN2C1=O (some centres not stated)	nt	nt	nt	0	nt	nt
N#CC1=C(N)Oc2c(c(=O)sc3ccccc23)C1c1cccnc1 (configuration not stated)	2	0	-12	-1	nt	nt
O=P(Nc1c(Cl)cccc1Cl)(c1ccccc1)c1nc2c(s1)CCCC2 (configuration not stated)	-4	5.9*	2	nt	nt	nt	Yeast cmpd fluor=109;Mdr1 pump inh=-1;CaCdr2 efflux inh=102;Cdr1 pump inh=0
CN1CCN(c2ccc([N+](=O)[O-])c(N3CCCCC3)c2)CC1	24	0	-10	-5	nt	nt
